Source: PubChem
Sampled rows, rich in hits. Any-hit rate of the full collection: about 2.5%.
Efflux pump mplx = inhibitors of Candida antifungal efflux pumps expressed in yeast; S. cerevisiae Candida pump triplex, Nile Red efflux; inhibition, % at 10 µM; actives 0.44% (n = 330,000); AID 485275;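 active = plate passing quality check with inhibition over a set limit, or well fluorescence over plate mean plus 4 SD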;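 also: Nile Red retained in pooled yeast measured as flow cytometry median fluorescence; 0% = buffer negative control and 100% = Enniatin B positive control; higher means more Nile Red kept so more efflux inhibition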
ATG4B inhibitor = blocks human ATG4B protease cleavage of LC3 substrate; Q9Y4P1; ATG4B cleavage of LC3-PLA2, NBD-HPC fluorescence, 1 h; inhibition, % at 8.33 µM; actives 0.51% (n = 340,000); AID 504462; in the data active = inhibition above about 40%
Target sequence (Q9Y4P1 whole entry, looked up): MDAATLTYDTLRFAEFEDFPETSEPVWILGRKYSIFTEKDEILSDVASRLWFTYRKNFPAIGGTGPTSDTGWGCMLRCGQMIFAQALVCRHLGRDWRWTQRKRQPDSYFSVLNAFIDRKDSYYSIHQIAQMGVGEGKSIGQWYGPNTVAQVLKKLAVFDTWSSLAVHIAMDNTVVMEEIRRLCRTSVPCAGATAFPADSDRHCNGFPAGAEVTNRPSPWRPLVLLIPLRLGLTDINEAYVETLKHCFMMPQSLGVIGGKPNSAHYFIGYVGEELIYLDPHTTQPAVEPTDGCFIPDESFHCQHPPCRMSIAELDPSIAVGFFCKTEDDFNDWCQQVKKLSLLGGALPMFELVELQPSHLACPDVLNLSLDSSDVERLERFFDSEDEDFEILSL
Mot1-301 SUMO = inhibitors of SUMOylation pathway: yeast Mot1-301 growth rescue; S. cerevisiae Mot1-301 growth rescue, ATP luminescence, 38.5C; percent above DMSO median, 100 means doubled; growth rescue, % at 18.8 µM; actives 1% (n = 320,000);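 active = every valid replicate shows activation above 250% relative to neutral control wells; inactive = the rest, any valid replicate at or below 250%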;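 also: OY570 slx delta 5 strain wells were the positive control but not used for scaling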
V-ATPase pH = regulators of yeast V-ATPase proton transport; S. cerevisiae, pHLuorin cytosolic pH fluorescence; response, % at 10 µM; actives 0.37% (n = 350,000); AID 504577; in the data active = response mostly above about 7.3%, no sharp cut-off; inactive = mostly below about 5.4%; also: actives read high
AI-2 QS mod = Vibrio harveyi AI-2 quorum sensing modulation; AID 2094; actives 0.4% (n = 300,000); Vibrio harveyi JMH597 AI-2 luminescence/OD600 ratio, 9 h; active compounds read low; strain lacks LuxN and CqsS sensors; 0 = neutral-control median; activity change, % at 7.5 µM; in the data active = activity change below about -75%, passing the limit was not always enough;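 also: luminescence divided by OD600 gain over 9 h not by final OD600 alone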
Yeast Mot1 SUMO = SUMO pathway inhibitors in yeast Mot1-301 growth; growth activity, percent, % at 42 µM; AID 493004; S. cerevisiae Mot1-301 galactose growth, ATP luminescence, 24 h; -100 = growth of slx-deleted rescue strain; shares compounds with Mot1-301 SUMO; 2,300 tested, under 10 active;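 active = Signal drops as the depositor expects, and the fitted half-maximal dose is no more than ten times the top valid tested dose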;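 also: more negative values mean stronger growth rescue toward the control strain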
* hit, by the source's call; · = no result given; + = active, no number; [ ] = another dose, or the depositor's remark.

SMILES	Efflux pump mplx	ATG4B inhibitor	Mot1-301 SUMO	V-ATPase pH	AI-2 QS mod	Yeast Mot1 SUMO
O=C1CCN(Cc2ccccc2)CCN1CCOc1ccccc1	0	-3	858*	5	11	0
CCOc1ccc(C(=O)Nc2ccc(N3CCN(C)CC3)cc2)cc1[N+](=O)[O-]	0	0	690*	2	21	1
CCC(C)(C)n1nnnc1C(c1ccc(OC)c(OC)c1)N1CCN(c2cccc(OC)c2)CC1 (configuration not stated)	0	-4	+	1	18	0
Cc1ccc(N(C)C(=O)c2cc(S(=O)(=O)N3CCCC3)cn2C)cc1	0	-18	-10	-5	3	·
CCOC(=O)c1ccc(NC(=O)c2ccccc2[N+](=O)[O-])cc1	0	-9	-4	2	-8	·
Cc1cccc(OCc2nnc(SCC(=O)N3c4ccccc4CC3C)n2C)c1C (configuration not stated)	0	2	400*	-4	29	0
CCc1cc(C(=O)NNC(=O)c2csc(N3CCOCC3)n2)sc1C	·	-6	·	0	·	·
CC(C)CC(NC(=O)C(CC(C)C)NC(=O)OC(C)(C)C)C(N)=O (configuration not stated)	0	0	7	-6	0	·
OCC1(Cc2cccc(Cl)c2)CCCN(Cc2ccc(F)c(F)c2)C1 (configuration not stated)	0	10	382*	-3	22	-1
CCn1cc(C(c2ccccc2)C(C(C)=O)[N+](=O)[O-])c2ccccc21 (configuration not stated)	0	2	-25	-1	9	·
Cn1c(=O)c2c(ncn2CC(=O)OCC(=O)Nc2ccc(Cl)cc2)n(C)c1=O	-4	1	847*	0	25	0
Cc1ccc(CN2CCN(CC3CC4C=CC3C4)CC2)cc1 (configuration not stated)	0	6	24	1	26	·
Nc1ccc(Oc2ccccc2-c2ccccc2)cc1	0	2	446*	-2	8	1
CN(C)c1ccc(NS(=O)(=O)c2cccc(Cl)c2)cc1	2	1	733*	-3	1	0
CCN1CCCC(NC(=O)c2scc3c2CCCC3)C1 (configuration not stated)	0	-4	659*	-3	11	0
CC(=O)N[C@H]1[C@H]([C@H](O)[C@H](O)CO)O[C@](O)(C(=O)O)C[C@@H]1O	·	-7	·	1	·	·
O=C(O)Cn1cc(/C=C/[N+](=O)[O-])c2ccccc21	0	-9	2	0	20	·
Fc1ccc(Oc2ccnc(Cl)n2)c(Cl)c1	0	-2	-1	0	1	·
O=C(NC(Cc1ccccc1)C(=O)N1CCN(c2ccccc2O)CC1)c1ccccc1 (configuration not stated)	·	3	·	0	·	·
Cc1ccc(S(=O)(=O)N2CCOCC2)cc1NC(=O)COC(=O)CCC(=O)c1cccs1	0	-17	522*	1	28	1
COc1ccc(C(=O)CC(=O)C(=O)Nc2ccc(C)c(C)c2)cc1	0	-3	538*	0	44	0
COc1ccc(C(=O)Sc2ccc(Cl)cc2)cc1OC	0	2	+	-2	22	0
O=C(COC(=O)C1COc2ccccc2O1)NC(=O)NC1CCCCC1 (configuration not stated)	0	-19	9	0	13	·
COc1ccc2c(c1)C(=O)N(c1ccccc1C)C(=O)C2(C)C	0	-7	-5	1	6	·
CC(C)NC(=O)NC(=O)COC(=O)CCCSc1nc2ccccc2s1	0	-10	505*	-1	1	0
SMILES	Efflux pump mplx	ATG4B inhibitor	Mot1-301 SUMO	V-ATPase pH	AI-2 QS mod	Yeast Mot1 SUMO
CCn1c(SCc2c(Cl)cccc2Cl)nc2nc3c(cc2c1=O)CCCC3	0	0	-6	-2	6	·
COC(=O)c1ccc(S(=O)(=O)NNC(=O)c2ccc(S(=O)(=O)N3CCCCC3)cc2)cc1	0	-3	-19	-4	20	·
Cc1[nH]nc(SCC(=O)N2CCC(C)CC2)c1[N+](=O)[O-]	0	-4	·	2	16	·
COC(=O)c1c(NC(=O)C(=O)N2CCCC2)sc2c1CC(C)(C)OC2	0	4	-5	3	13	·
COc1ccc(NC(=O)CCNS(=O)(=O)c2ccc3c(c2)c(=O)n(C)c(=O)n3C)c(OC)c1	0	-3	130	-3	28	·
Cc1ccc(NC(=O)COC(=O)C2=NN(c3ccccc3)C(=O)CC2)c(Br)c1	0	-17	160	-5	·	·
O=C(COC(=O)c1cc[n+]([O-])cc1)Nc1c(Cl)cccc1C(F)(F)F	0	1	6	-1	15	·
CCNC(=O)C(=O)Nc1ccc([N+](=O)[O-])cc1	0	-5	6	-5	13	·
COc1ccc(F)cc1S(=O)(=O)Nc1cc2c3c(c1)CC(=O)N3CCC2	0	-1	1	-4	22	·
O=C(COC(=O)CC1SC(N2CCCC2)=NC1=O)Nc1c(F)c(F)c(F)c(F)c1F (configuration not stated)	0	-10	9	6	·	·
O=C1c2ccccc2CCC12OC2c1ccncc1 (configuration not stated)	·	·	·	3	·	·
O=c1c2ccccc2c2ccccc2c(=O)n1-c1ccccc1	0	-4	413*	-3	9	0
O=C(COc1ccc(Cl)cc1)NCCCNC(=O)c1ccccn1	0	-8	565*	0	18	0
CCOC(=O)C1CCN(C(=O)COc2ccc(S(=O)(=O)N3CCOCC3)cc2C)CC1	0	3	718*	0	32	0
O=C(NC1(Cc2ccccc2)CCN(Cc2ccc(-c3ccccc3)cc2)C1=O)c1ccccc1 (configuration not stated)	0	10	-12	2	·	·
CN1C(=S)SC2CS(=O)(=O)CC21C (configuration not stated)	0	-4	517*	-1	9	0[21 µM]
COc1ccc(-c2nc3n(c(=O)c2C#N)CCS3)cc1	0	-5	-11	4	12	·
O=C(N/C(=C/c1ccc2c(c1)OCO2)C(=O)N1CCOCC1)c1cccs1	0	3	765*	2	8	-1
COC(=O)C(CC(C)C)NC(=O)CNC(=O)c1ccccc1C (configuration not stated)	0	1	+	-5	20	0
COC(=O)CNC(=O)COC(=O)C(Cc1ccccc1)NC(=O)c1ccco1 (configuration not stated)	0	-8	76	19	14	·
